assay: basal RPMI8226 mitochondrial membrane potential changes, profiling panel, cell-based, JC-1 fluorescence, 24 h, 100 nL compound (AID 1169); conditions: RPMI8226 myeloma, JC-1 mitochondrial potential fluorescence, higher = more signal; note: test concentration not given here

SMILES | z-score
[N-]=[N+]=Nc1ccccc1[C@H]1OC(c2ccc(OCCCO)cc2)=N[C@@]1(Cc1ccccc1)C(=O)N1CCOCC1 | -1.09
CN1C(=O)C2C=CC(C(O)c3ccccc3)N(N3CCCCC3)C2C1=O (stereo not given) | 0.0583
C=CCC(OC(C)=O)[C@@H]1[C@@H](N(Cc2ccc(-c3ccccc3)cc2)C(=O)Cc2ccc(F)cc2)c2cc(OCCCO)ccc2N1C(=O)c1ccc2ccccc2c1 (stereo not given in full) | -0.192
COc1cc(CO)cc(I)c1O[C@H]1C=C(C(=O)NCCO)C[C@@H](N(C(=O)c2cc3ccccc3oc2=O)C2CCCCCC2)[C@@H]1O | -0.27
CCCNC(=O)[C@@]1(Sc2ccc(C)cc2)CC(=O)N(Cc2ccccc2C(F)(F)F)[C@@H]1c1ccc(CO)cc1I | -0.355
NC(=O)[C@@H]1[C@H]2C(=O)O[C@H](c3ccccc3)[C@H](c3ccccc3)N2[C@H](c2ccc(OCCO)cc2)[C@@]12C(=O)Nc1ccc(C#CC3=CCCCC3)cc12 | -0.834
COCCCNC(=O)[C@@]1(Cc2ccccc2)N=C(c2ccc(OCCCO)cc2)O[C@H]1c1ccccc1CN=[N+]=[N-] | -1.26
Cc1ccc(C2C3C(=O)CC4C(=O)N(c5ccccc5)C(=O)C4C3CN2S(=O)(=O)c2ccc(C)cc2)cc1 (stereo not given) | 0.515
O=C(NC1CC1)[C@@H]1c2ccccc2C(=O)N(Cc2cc(F)cc(C(F)(F)F)c2)[C@H]1c1ccc(CO)cc1 | 0.0276
COc1cc2c(cc1O)C(c1cccs1)N(Cc1cccc(OC(F)(F)F)c1)CC2 (stereo not given) | -0.774
CCOC(=O)C1=CC[C@@H](c2ccccc2)N(S(=O)(=O)c2ccc(C)cc2)[C@H]1c1ccc(CC)cc1 | -0.27
CN1CCC(CCCO)=CC1c1cccs1 (stereo not given) | 0.247
CCCCCN1CC=CC23O[C@@H]4C=CCOC(=O)[C@@H]4[C@H]2C(=O)N(C(C)CO)[C@@H]3C1=O (stereo not given in full) | -0.704
Cc1ccc(S[C@]2(C(=O)NCC(C)C)CC(=O)N(Cc3cc(C(F)(F)F)cc(C(F)(F)F)c3)[C@@H]2c2ccc(CO)cc2)cc1 | 0.244
CC1CC/C=C\[C@H]2OC34C=CCN(Cn5nnc6ccccc65)C(=O)[C@H]3N(CCCCCO)C(=O)[C@@H]4C2C(=O)O1 (stereo not given in full) | 0.727
COc1ccc([Si](C)(C)[C@@H]2[C@@H](CCO)O[C@]3(C(=O)N(Cc4cccc(N5CCOC5=O)c4)c4ccccc43)[C@H]2C)cc1 | -0.978
CCCCN1CC=CC23O[C@@H]4C=CCCOC(=O)C4[C@H]2C(=O)N(CCCCCO)[C@@H]3C1=O (stereo not given in full) | 0.117
COc1ccc(CCNC(=O)[C@@]2(C)c3ccccc3C(=O)N(c3ccc(C)cn3)[C@H]2c2ccc(CO)cc2)cc1 | 0.143

SMILES | z-score
COC(=O)[C@@]1(Cc2ccc(OC)cc2)[C@H]2c3cc(C(=O)N4CCCC4)n(Cc4nc5ccccc5[nH]4)c3C[C@H]2CN1C(=O)c1ccccc1 | -0.764
[N-]=[N+]=NCc1ccccc1[C@@H]1OC(c2ccc(OCCCO)cc2)=N[C@]1(CCS(=O)(=O)c1ccccc1)C(=O)N1CCOCC1 | -0.356
CCOC(=O)C1=CC[C@H]2C(=O)N(c3ccccc3)C(=O)[C@@H]12 | -0.00668
COC(=O)[C@@]1(Cc2ccc(F)cc2)[C@H]2c3cc(C(=O)N(C)C)n(Cc4ccc(C)o4)c3C[C@H]2CN1C(=O)c1ccccc1 | -0.847
OCCCC1=CC(C2CC2)N(Cc2cccc(OC(F)(F)F)c2)CC1 (stereo not given) | 0.48
CCOc1cc(C(O)C2C=CC3C(=O)N(c4ccccc4)C(=O)C3N2Nc2ccc(C(C)C)cc2)ccc1O (stereo not given) | 0.41
CO[C@H]1O[C@H](CO)[C@@H](OC(=O)Nc2ccccc2)[C@@H]2OC(=O)[C@@H](Cc3ccc4ccccc4c3)C/C=C/C[C@H](Cc3ccc4ccccc4c3)C(=O)O[C@@H]12 | -0.381
CCOC(=O)C[C@H]1[C@H](OC(=O)c2ccc(C(=O)c3ccccc3)cc2)[C@@H](NC(=O)Cc2ccc(OC)cc2)c2cc(OCCCO)ccc2N1C(=O)c1ccc2ccccc2n1 | -0.234
C=CC[C@]1(C(=O)N2CCOCC2)N=C(c2ccc(OCCCO)cc2)O[C@H]1c1ccccc1N=[N+]=[N-] | -0.733
NC(=O)[C@@H]1[C@H]2C(=O)O[C@H](c3ccccc3)[C@H](c3ccccc3)N2[C@H](c2ccc(O)cc2)[C@@]12C(=O)Nc1ccc(C#CC3=CCCCC3)cc12 | -0.88
COCCCNC(=O)[C@]1(Cc2ccccc2)N=C(c2ccc(OCCCO)cc2)O[C@@H]1c1ccccc1CN=[N+]=[N-] | -0.985
CC(C)(C)OC(=O)CC[C@]1(C(N)=O)N=C(c2ccc(OCCCO)cc2)O[C@H]1c1ccccc1 | 0.816
O=C1C2C=CC(C(O)C=Cc3ccc([N+](=O)[O-])cc3)N(Nc3ccccc3F)C2C(=O)N1c1ccccc1 (stereo not given) | -0.22
C=C(CCCC)/C(=C/C[C@@H](OC(C)=O)c1ccccc1OCCO)c1cc(C(=O)OC)ccc1OC | -0.118
O=C1C2C=CC(C(O)c3ccc(F)cc3)N(Nc3ccc([N+](=O)[O-])cc3)C2C(=O)N1c1ccccc1 (stereo not given) | -0.403
CC(=O)NCCCC[C@@H]1NC(=O)[C@H]2C[C@@H](C(=O)O)[C@@H](c3ccc(O)cc3)N2C1=O | -0.621
COc1ccc([Si](C)(C)[C@H]2[C@H](CCn3cc([C@H](O)c4ccccc4)nn3)O[C@@]3(C(=O)N(C)c4ccccc43)[C@@H]2C)cc1 | -1.16

Reference: PubChem BioAssay
